Test results as given in PubChem BioAssay (Tox21).
Inconclusive results are not listed. Calls of active or inactive are those of the source. Unless noted, calls come from the whole dose curve.

Assays:
[1] = Nuclear factor erythroid 2-related factor 2/antioxidant responsive element (Nrf2/ARE) small molecule agonists: qHTS cell viability counter screen in human keratinocytes (AID 1919968; active = well fitted curve in the direction sought with a large enough effect in the repeat runs; an effect the other way counts as inactive or inconclusive; note: nearly all actives have a fitted effect of over 55% in size)
Method in brief: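 KeratinoSens cells (HaCaT keratinocytes stably carrying an ARE-luciferase reporter) were seeded at 1,500 cells/well and rested 5 h at 37 C/5% CO2. They were then exposed to compounds in DMSO for 23 h. Viability was read by CellTiter-Fluor fluorescence after 1 h.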

[2] = Nuclear factor erythroid 2-related factor 2/antioxidant responsive element (Nrf2/ARE) small molecule agonists: luciferase reporter gene qHTS assay in human keratinocytes (AID 1919969); note: nearly all actives have a fitted effect of over 35% in size
[3] = target: Gonadotropin-releasing hormone receptor (Homo sapiens) (UniProt P30968); assay: Human gonadotropin-releasing hormone receptor (GnRHR) small molecule agonists, calcium flux assay in GnRHR-HEK293 cells (AID 1920063); note: nearly all actives have a fitted effect of over 35% in size
Gonadotropin-releasing hormone receptor (Homo sapiens), sequence (P30968 whole entry, looked up): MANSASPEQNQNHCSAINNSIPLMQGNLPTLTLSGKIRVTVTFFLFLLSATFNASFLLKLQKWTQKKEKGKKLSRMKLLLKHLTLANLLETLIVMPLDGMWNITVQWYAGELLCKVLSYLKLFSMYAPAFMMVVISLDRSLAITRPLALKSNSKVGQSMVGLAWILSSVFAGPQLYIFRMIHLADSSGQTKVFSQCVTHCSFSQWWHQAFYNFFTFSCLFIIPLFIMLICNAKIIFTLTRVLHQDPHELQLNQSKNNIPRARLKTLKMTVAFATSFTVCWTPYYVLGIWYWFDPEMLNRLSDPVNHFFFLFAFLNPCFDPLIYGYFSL
Method in brief: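 HEK293 cells stably expressing human GnRHR were plated 18 h at 37 °C, loaded with calcium dye 1 h at 37 °C, then given compound in agonist mode; fluorescence (Ex/Em 480/540) read kinetically for 3 min at 1 s intervals.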

[4] = target: KiSS-1 receptor (Homo sapiens) (UniProt Q969F8); assay: Human kisspeptin (KISS1R) small molecule agonists, calcium flux assay in KISS1R-HEK293 cells (AID 1920064; active = well fitted curve in the direction sought with a large enough effect in the repeat runs; an effect the other way counts as inactive or inconclusive)
KiSS-1 receptor (Homo sapiens), sequence (Q969F8 whole entry, looked up): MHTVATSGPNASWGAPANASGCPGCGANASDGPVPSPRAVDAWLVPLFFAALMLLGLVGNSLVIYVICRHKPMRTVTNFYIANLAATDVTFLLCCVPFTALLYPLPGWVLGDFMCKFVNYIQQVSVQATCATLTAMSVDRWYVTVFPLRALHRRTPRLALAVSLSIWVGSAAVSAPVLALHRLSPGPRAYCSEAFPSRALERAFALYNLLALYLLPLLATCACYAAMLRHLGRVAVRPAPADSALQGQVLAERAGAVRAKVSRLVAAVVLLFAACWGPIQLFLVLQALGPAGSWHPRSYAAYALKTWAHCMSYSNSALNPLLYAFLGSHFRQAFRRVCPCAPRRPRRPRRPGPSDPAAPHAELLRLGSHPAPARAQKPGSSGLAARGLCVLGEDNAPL
Method in brief: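 HEK293 cells stably expressing human KISS1R were plated 18 h at 37 °C, loaded with calcium dye for 1 h at 37 °C, then given compound by pin tool. Fluorescence (Ex/Em 480/540) was read kinetically for 3 min.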

[5] = G protein-coupled receptor (GPCR) small molecule agonists, calcium flux assay: HEK293 wild type cell line counter screen (AID 1920065)
Method in brief: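 Cells were plated and cultured 18 h at 37 C/5% CO2, then loaded with calcium dye for 1 h at 37 C. Compounds in DMSO were pin-transferred in agonist mode, and fluorescence (Ex/Em 480/540) was read kinetically for 3 min at 1 s intervals.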

[6] = p53 small molecule agonists, cell-based qHTS assay with human liver microsomes (AID 1963577);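 note: p53 response element beta-lactamase reporter cells with liver microsomes plus NADPH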
Method in brief: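 p53RE-bla cells; 5 h settle, 37 C/5% CO2; cpd + HLM 0.5 mg/mL + NADPH 0.5 mg/mL (final); 16 h 37 C; LiveBLAzer 2 h RT dark; fluorescence readout.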

[7] = p53 small molecule agonists, cell-based qHTS assay with rat liver microsomes (AID 1963578)
Method in brief: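 Rat liver microsome activation: microsomes 0.5 mg/mL, NADPH 0.5 mg/mL final; p53RE-bla cells, 16 h 37 C; LiveBLAzer readout, 2 h RT dark.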

[8] = p53 small molecule agonists, cell-based qHTS assay with human liver microsomes: qHTS cell viability counter screen (AID 1963579); note: nearly all actives have a fitted effect of over 45% in size
Method in brief: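 Luminescent CellTiter-Glo read-out, 30 min at room temperature, gauged cytotoxicity in p53RE-bla cells exposed 16 h at 37 C to DMSO-dissolved compounds with metabolic activation by human liver microsomes and NADPH, each 0.5 mg/mL final.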

[9] = p53 small molecule agonists, cell-based qHTS assay with rat liver microsomes: qHTS cell viability counter screen (AID 1963580); note: nearly all actives have a fitted effect of over 45% in size
Method in brief: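 Viability is assessed in parallel with the p53 reporter read: HCT-116 p53RE-bla cells receive compounds plus rat microsomes and NADPH (0.5 mg/mL final apiece), incubate 16 h at 37 C, and then CellTiter-Glo luminescence is recorded.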

[10] = p53 small molecule agonists, cell-based qHTS assay: qHTS cell viability counter screen (AID 1963581); note: nearly all actives have a fitted effect of over 45% in size
Method in brief: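 p53RE-bla HCT-116 cells were exposed to compounds for 16 h at 37 C; after the beta-lactamase FRET read in the same wells, CellTiter-Glo was added and luminescence (intracellular ATP) read after 30 min at room temperature.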

[11] = p53 small molecule agonists, cell-based qHTS assay (AID 1963582; active = well fitted activation curve with a large enough effect in the signal ratio in the repeat runs, not every such curve was filed as active; the % refers to the signal ratio)
Method in brief: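 p53RE-bla beta-lactamase reporter cells rested 5 h at 37 C/5% CO2, then received compounds in DMSO by pin transfer and were incubated 16 h at 37 C. LiveBLAzer B/G FRET substrate was loaded for 2 h at room temperature before fluorescence reading.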

[12] = target: Muscarinic acetylcholine receptor M1 (Homo sapiens) (UniProt P11229); assay: Cholinergic receptor muscarinic 1 (CHRM1) small molecule antagonists, cell-based qHTS assay (AID 1963588); note: nearly all actives have a fitted effect of over 40% in size
Muscarinic acetylcholine receptor M1 (Homo sapiens), sequence (P11229 whole entry, looked up): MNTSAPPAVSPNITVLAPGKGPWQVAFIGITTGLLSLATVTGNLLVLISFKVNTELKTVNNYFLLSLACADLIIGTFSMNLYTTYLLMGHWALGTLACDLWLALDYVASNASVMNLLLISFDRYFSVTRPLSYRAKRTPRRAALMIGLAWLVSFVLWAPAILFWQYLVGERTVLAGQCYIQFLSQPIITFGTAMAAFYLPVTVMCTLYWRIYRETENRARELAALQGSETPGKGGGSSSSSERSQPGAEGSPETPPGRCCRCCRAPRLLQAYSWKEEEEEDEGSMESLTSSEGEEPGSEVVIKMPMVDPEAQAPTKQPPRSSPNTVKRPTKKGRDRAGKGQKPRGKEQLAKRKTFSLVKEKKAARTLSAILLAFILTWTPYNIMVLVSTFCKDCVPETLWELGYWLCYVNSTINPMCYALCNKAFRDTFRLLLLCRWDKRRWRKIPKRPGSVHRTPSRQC
Method in brief: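 CHRM1-CHO calcium-flux assay, antagonist mode. Cells were seeded 18 h, dye-loaded 1 h at 37 C and given compound for 5 min at RT, then acetylcholine was added at 50nM. FDSS fluorescence was read 3 min; 15 concentrations, three runs.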

[13] = target: Muscarinic acetylcholine receptor M1 (Homo sapiens) (UniProt P11229); assay: Cholinergic receptor muscarinic 1 (CHRM1) small molecule agonists, cell-based qHTS assay (AID 1963589); note: nearly all actives have a fitted effect of over 35% in size
Method in brief: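 CHO cells stably expressing human CHRM1, seeded 18 h at 37 C/5% CO2, dye-loaded 1 h at 37 C, then given compound in agonist mode; intracellular calcium fluorescence read kinetically at 1 s intervals. Fifteen concentrations, three independent runs.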

[14] = cAMP Responsive Elements (CRE) small molecule agonists, cell-based qHTS assay (AID 1963590)
Method in brief: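 CRE-bla HEK 293T cells in DMEM with 10% dialyzed FBS, NEAA, pyruvate and 25 mM HEPES were plated 18 h at 37 C/5% CO2, then exposed to compounds in DMSO for 3 h before LiveBLAzer B/G FRET substrate addition.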

[15] = target: Beta-2 adrenergic receptor (Homo sapiens) (UniProt P07550); assay: Adrenergic beta2 receptor (ADRB2) small molecule antagonists, cell-based qHTS assay (AID 1963592); note: series mostly up to about 92 µM; nearly all actives have a fitted effect of over 50% in size
Beta-2 adrenergic receptor (Homo sapiens), sequence (P07550 whole entry, looked up): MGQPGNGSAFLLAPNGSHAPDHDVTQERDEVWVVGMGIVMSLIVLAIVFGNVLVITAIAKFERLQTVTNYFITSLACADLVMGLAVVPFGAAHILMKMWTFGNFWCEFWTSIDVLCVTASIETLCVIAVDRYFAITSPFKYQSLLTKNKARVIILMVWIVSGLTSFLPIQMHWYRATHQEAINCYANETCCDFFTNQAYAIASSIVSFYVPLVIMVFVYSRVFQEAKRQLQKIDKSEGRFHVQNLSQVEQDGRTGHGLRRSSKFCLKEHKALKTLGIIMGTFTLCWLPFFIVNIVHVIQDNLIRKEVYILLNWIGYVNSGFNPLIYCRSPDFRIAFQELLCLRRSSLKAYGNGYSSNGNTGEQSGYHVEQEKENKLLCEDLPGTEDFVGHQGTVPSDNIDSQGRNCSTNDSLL
Method in brief: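 Cells (CHO, stable ADRB2 overexpression) incubated 18-20hr at 37C; compounds added from DMSO; agonist mix (1nM isoproterenol, 100uM IBMX, 25uM Ro-20-1724) added; 0.5hr RT; d2-cAMP and anti-cAMP-cryptate added; 1hr RT; 665/615 nm read.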

[16] = target: D(2) dopamine receptor (Homo sapiens) (UniProt P14416); assay: Dopamine D2 receptor (DRD2) small molecule agonists, cell-based qHTS assay (AID 1963594); note: nearly all actives have a fitted effect of over 35% in size
D(2) dopamine receptor (Homo sapiens), sequence (P14416 whole entry, looked up): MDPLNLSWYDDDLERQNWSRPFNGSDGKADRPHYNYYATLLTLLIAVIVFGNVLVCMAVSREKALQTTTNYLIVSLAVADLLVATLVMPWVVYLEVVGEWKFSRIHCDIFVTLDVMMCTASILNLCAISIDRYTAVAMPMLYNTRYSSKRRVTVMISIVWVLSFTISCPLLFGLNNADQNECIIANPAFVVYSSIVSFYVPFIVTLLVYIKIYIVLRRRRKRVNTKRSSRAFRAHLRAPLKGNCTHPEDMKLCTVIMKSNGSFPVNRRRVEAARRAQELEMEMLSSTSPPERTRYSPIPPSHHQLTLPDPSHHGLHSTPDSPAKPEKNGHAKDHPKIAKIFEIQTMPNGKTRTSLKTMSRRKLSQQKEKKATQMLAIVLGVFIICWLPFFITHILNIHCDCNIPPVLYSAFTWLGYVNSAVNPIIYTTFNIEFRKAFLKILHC
Method in brief: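 HEK293 cells stably expressing human DRD2, pre-treated with PDE inhibitor Ro20-1724 (0.1 mM final) and compound 10 min at room temperature, then stimulated with NKH477 (200nM […]) for 30 min. cAMP read by HTRF (665/620 nm).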

[17] = target: D(2) dopamine receptor (Homo sapiens) (UniProt P14416); assay: Dopamine D2 receptor (DRD2) small molecule antagonists, cell-based qHTS assay (AID 1963595; active = well fitted inhibition curve with a large enough effect in the signal ratio in the repeat runs, with a control signal flat; the % refers to the signal ratio)
Method in brief: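 Readout: HTRF cAMP, cAMP-d2 competing with cellular cAMP for anti-cAMP cryptate, read after 1 h. Cells: DRD2-HEK293. Conditions: 0.1 mM Ro20-1724, 12 nM quinpirole, 200 nM NKH477, 30 min RT.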

[18] = cAMP Responsive Elements (CRE) small molecule antagonists, cell-based qHTS assay (AID 1963591; active = well fitted inhibition curve with a large enough effect in the signal ratio in the repeat runs, not every such curve was filed as active; the % refers to the signal ratio)
Method in brief: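 CRE-bla HEK293T cells were plated 18 h at 37 °C/5% CO2, pinned with compound in DMSO, then stimulated with NKH477 at 0.25 uM final for 3 h. LiveBLAzer B/G FRET substrate was added and plates incubated 2 h at room temperature.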

[19] = target: Beta-2 adrenergic receptor (Homo sapiens) (UniProt P07550); assay: Adrenergic beta2 receptor (ADRB2) small molecule agonists, cell-based qHTS assay (AID 1963593);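 note: CHO cells stably overexpressing human ADRB2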
Method in brief: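 CHO cells stably over-expressing ADRB2 were plated overnight at 37C, then dosed with compounds plus a stimulation mix containing 100uM IBMX and 25uM Ro-20-1724 for 0.5hr at room temperature. cAMP was measured by HTRF competition, 1hr.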

Measured: Potency

COc1cccc([C@H](O)C2CCN(CCc3ccc(F)cc3)CC2)c1OC
not listed: [18] | [19]
inactive: all other assays above

COc1ccc(OC(=O)N(CC(=O)O)Cc2ccc(OCCc3nc(-c4ccccc4)oc3C)cc2)cc1
not listed: [14] | [18] | [19]
inactive: all other assays above

CCOc1ccccc1O[C@H](c1ccccc1)[C@H]1CNCCO1
not listed: [12] | [15] | [16] | [17] | [19]
inactive: all other assays above

Cc1ccc(S(=O)(=O)NC(=O)NN2CC3CCCC3C2)cc1 (configuration not stated)
not listed: [12] | [13] | [17]
inactive: all other assays above

NS(=O)(=O)c1cc(C2(O)NC(=O)c3ccccc32)ccc1Cl (configuration not stated)
not listed: [12] | [13] | [16]
inactive: all other assays above

CCCOc1ccc(C(=O)OCCN(CC)CC)cc1N
not listed: [12] | [13]
inactive: all other assays above

NC12CC3CC(CC(C3)C1)C2
not listed: [12] | [13] | [16]
inactive: all other assays above
